Inconclusive results are not listed. The source made the active and inactive calls. Unless noted, the call rests on the fitted dose curve.

For test [1], the target named is Alpha-galactosidase (Coffea arabica) (UniProt Q42656). In words: Counterscreen for Glucocerebrosidase Inhibitors: qHTS Assay for Coffee Bean alpha-Galactosidase at pH 4.5 (AID 957; active means well fitted curve in the direction sought with a large enough effect; an effect the other way counts as inactive or inconclusive;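 further: plate controls were enzyme alone for no effect and no enzyme for full effect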). A digest of the protocol:
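Enzyme is added first (2 nM final), then compounds titrated from 0.7 nM to 77 uM, then 80 uM 4-methylumbelliferyl alpha-D-galactopyranoside; after 20 min at room temperature a pH 10 NaOH/glycine stop precedes fluorescence reading at 365/440 nm.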
(In general: A counterscreen serves to expose hits that act by an unwanted route or on another target.)

For test [2] the target is unchanged. In words: Counterscreen for Glucocerebrosidase Inhibitors: qHTS Assay for Coffee Bean alpha-Galactosidase at pH 5.9 (AID 998; active means well fitted curve in the direction sought with a large enough effect; an effect the other way counts as inactive or inconclusive;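 further: plate controls were uninhibited enzyme for no effect and no-enzyme basal signal for full effect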). A digest of the protocol: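 Enzyme 2 nM + cpd (0.7 nM–77 uM titration) + 4-MU-alpha-Gal 80 uM, pH 5.9 citrate/Tween-20, RT 20 min, NaOH/glycine stop pH 10, fluor 365/440. Normalized to no-enzyme and full-activity controls; Hill-fit AC50.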

Test [3] can be described thus: Validation screen for inhibitors of Lassa infection (AID 463096). Further: on the % scale 0 is the no-effect control and ±100 the full control effect.
Test [4] in a line: Inducers of the Endoplasmic Reticulum Stress Response (ERSR) in human glioma: Validation (AID 504836; active means well fitted curve in the direction sought with a large enough effect; an effect the other way counts as inactive or inconclusive; further: 0% is about no effect). A digest of the protocol:
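Stably transfected U87-MG glioma cells carrying a GRP78-based luciferase sensor; 16 h compound incubation. Luminescence end-point read 10 min after Bright-Glo addition at room temperature.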

The nature of test [5]: qHTS for Inhibitors of the Functional Ribonucleoprotein Complex (vRNP) of Lassa (LASV) Arenavirus: LASV Primary Screen - GLuc reporter signal (AID 1347082; calls by dose curve; tested in HEK293 reporter line; further: on the % scale 0 is the no-effect control and ±100 the full control effect; nearly all actives have a fitted effect of over 60% in size).
A short description of test [6]: qHTS for Inhibitors of the Functional Ribonucleoprotein Complex (vRNP) of Lassa (LASV) Arenavirus: Viability assay - alamar blue signal for LASV Primary Screen (AID 1347083; calls by dose curve; tested in HEK293 reporter line; further: on the % scale 0 is the no-effect control and ±100 the full control effect; nearly all actives have a fitted effect of over 80% in size). Background: qHTS replaces the single test concentration by a dilution series.
Test [7] in a line: qHTS for Inhibitors of the Functional Ribonucleoprotein Complex (vRNP) of Lymphocytic Choriomeningitis Arenaviruses (LCMV): Viability assay - alamar blue signal for LCMV Primary Screen (AID 1347085; calls by dose curve; tested in HEK293 reporter line; further: on the % scale 0 is the no-effect control and ±100 the full control effect; nearly all actives have a fitted effect of over 80% in size).
The target in test [8] is Nucleoprotein (Lymphocytic choriomeningitis virus (strain Armstrong)) (UniProt P09992). In words: qHTS for Inhibitors of the Functional Ribonucleoprotein Complex (vRNP) of Lymphocytic Choriomeningitis Arenaviruses (LCMV): LCMV Primary Screen - GLuc reporter signal (AID 1347086). Further: on the % scale 0 is the no-effect control and ±100 the full control effect; nearly all actives have a fitted effect of over 70% in size.
Nucleoprotein (Lymphocytic choriomeningitis virus (strain Armstrong)), sequence (P09992 whole entry, looked up): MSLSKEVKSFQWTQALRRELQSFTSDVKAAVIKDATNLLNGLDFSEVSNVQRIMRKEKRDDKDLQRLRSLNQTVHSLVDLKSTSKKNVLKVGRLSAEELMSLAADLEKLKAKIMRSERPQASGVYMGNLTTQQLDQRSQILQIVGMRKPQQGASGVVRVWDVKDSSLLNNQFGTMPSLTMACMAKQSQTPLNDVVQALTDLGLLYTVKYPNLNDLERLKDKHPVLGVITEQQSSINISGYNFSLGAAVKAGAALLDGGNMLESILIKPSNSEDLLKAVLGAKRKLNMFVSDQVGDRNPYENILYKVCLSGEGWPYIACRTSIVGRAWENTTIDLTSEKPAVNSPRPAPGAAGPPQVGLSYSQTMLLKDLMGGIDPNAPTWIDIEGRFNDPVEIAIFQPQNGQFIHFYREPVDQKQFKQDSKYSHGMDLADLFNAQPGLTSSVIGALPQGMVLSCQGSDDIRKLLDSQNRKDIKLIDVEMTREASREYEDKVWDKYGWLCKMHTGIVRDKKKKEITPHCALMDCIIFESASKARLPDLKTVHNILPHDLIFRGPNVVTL
The nature of test [9]: Cytotoxicity counterscreen for inhibitors of SARS-CoV-2 cell entry (AID 1645845). Further: nearly all actives have a fitted effect of over 50% in size. The method in brief:
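Counterscreen run in the same HEK293-ACE2 line as the pseudotyped-particle entry assay, without particles. Viability after 48 h at 37 C was read as ATP luminescence, scaled between cell-containing and cell-free wells.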

Test [10] can be described thus: Primary qHTS to identify inhibitors of SARS-CoV-2 cell entry (AID 1645846). Further: nearly all actives have a fitted effect of over 45% in size. As to conditions: activity change, negative = inhibition: at 57.1 µM (top of the series) unless noted. A digest of the protocol:
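Using luciferase-reporting pseudoviruses carrying Wuhan-Hu-1 spike, the screen tracks entry into stably ACE2-expressing cells over 48 hr. Activity is expressed relative to spike particles versus particles lacking any fusion protein.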

Test [11] can be described thus: qHTS assay for small molecule agonists of the antioxidant response element (ARE) signaling pathway (AID 651741; active means well fitted activation curve with a large enough effect in the signal ratio; the % refers to the signal ratio; further: potency means the concentration at half of the fitted maximal effect). The method in brief:
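Stably integrated ARE-beta-lactamase reporter HepG2 cells; 16 h compound incubation, 37 C; LiveBLAzer FRET substrate 2 h at room temperature; fluorescence intensity.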

Test [12] in a line: qHTS profiling of the MIPE4 collection as inhibitors of Plasmodium falciparum (3D7) proliferation (AID 743344; call rule not given here;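 further: scaled between DMSO vehicle wells and 0.29 µM artemisinin as full inhibition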). The note with it: P. falciparum 3D7 in erythrocytes, SYBR Green DNA fluorescence, 72 h; at 28.5 µM (top of the series) unless noted. The method in brief: (§1)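 Parasite DNA was quantified by SYBR Green I fluorescence (ex 485, em 535 nm) after overnight lysis in saponin/Triton buffer at room temperature. Cultures at 0.3% parasitemia and 2.5% hematocrit were first exposed to compound for 72 h at 37 C; signals were normalised to artemisinin (0.29 uM) and vehicle wells.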

The nature of test [13]: qHTS profiling of the MIPE4 collection as inhibitors of Plasmodium falciparum (DD2) proliferation (AID 743345; call rule not given here). The note with it: P. falciparum Dd2 in erythrocytes, SYBR Green DNA, 72 h; at 28.5 µM (top of the series) unless noted. The method in brief:
as §1

A short description of test [14]: qHTS profiling of the MIPE4 collection as inhibitors of Plasmodium falciparum (DD2) proliferation (Rep 2) (AID 743346; call rule not given here). As to conditions: P. falciparum Dd2 in erythrocytes, SYBR Green DNA, 72 h; at 28.5 µM (top of the series) unless noted. A digest of the protocol: as §1
A short description of test [15]: qHTS profiling of the MIPE4 collection as inhibitors of Plasmodium falciparum (HB3) proliferation (AID 743347; call rule not given here;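 further: plate controls were DMSO vehicle wells for no effect and artemisinin wells for full effect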). The note with it: P. falciparum HB3 in erythrocytes, SYBR Green DNA, 72 h; at 28.5 µM (top of the series) unless noted. The method in brief:
as §1

For test [16], the target named is Nuclear receptor subfamily 1 group I member 3 (Homo sapiens) (UniProt Q14994). In words: Primary qHTS for antagonist of constitutive androstane receptor (CAR) against the NCATS DSHEA and TCM libraries (AID 1794836; active means well fitted curve in the direction sought with a large enough effect; an effect the other way counts as inactive or inconclusive;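 further: HepG2 cells stably expressing hCAR with CYP2B6 luciferase reporter stimulated by CITCO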). A digest of the protocol: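 HepG2-CYP2B6-hCAR cells, attached 5 h, given compounds plus CITCO agonist […], incubated 24 h at 37 C. Luciferase luminescence read, multiplexed with CellTiter-Fluor viability (Ex/Em 405/540 nm).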
Nuclear receptor subfamily 1 group I member 3 (Homo sapiens), sequence (Q14994 whole entry, looked up): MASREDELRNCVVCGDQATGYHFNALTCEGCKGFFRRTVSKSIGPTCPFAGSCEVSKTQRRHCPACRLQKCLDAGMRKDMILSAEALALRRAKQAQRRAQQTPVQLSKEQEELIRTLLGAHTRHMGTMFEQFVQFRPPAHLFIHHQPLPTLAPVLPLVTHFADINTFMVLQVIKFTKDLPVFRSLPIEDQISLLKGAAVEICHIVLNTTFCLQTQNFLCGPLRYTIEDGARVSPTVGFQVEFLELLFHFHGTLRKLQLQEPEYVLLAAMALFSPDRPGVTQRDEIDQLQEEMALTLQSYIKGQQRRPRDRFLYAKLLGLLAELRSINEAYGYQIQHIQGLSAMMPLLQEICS

Alpha-galactosidase (Coffea arabica), sequence (Q42656 whole entry, looked up): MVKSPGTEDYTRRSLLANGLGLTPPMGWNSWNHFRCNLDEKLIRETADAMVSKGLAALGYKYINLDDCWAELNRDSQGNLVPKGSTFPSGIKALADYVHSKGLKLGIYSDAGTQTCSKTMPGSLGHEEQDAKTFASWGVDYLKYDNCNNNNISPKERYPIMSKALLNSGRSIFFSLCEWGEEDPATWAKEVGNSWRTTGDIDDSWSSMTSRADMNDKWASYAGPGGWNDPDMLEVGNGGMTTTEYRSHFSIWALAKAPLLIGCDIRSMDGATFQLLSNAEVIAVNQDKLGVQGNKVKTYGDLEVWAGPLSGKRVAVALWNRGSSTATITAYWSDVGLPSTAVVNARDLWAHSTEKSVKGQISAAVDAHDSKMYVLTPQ

In the case of `C[C@H](Cc1ccc(O)c(O)c1)[C@@H](C)Cc1ccc(O)c(O)c1`, the compound was called inactive in test [1], in [2] and in test [4]. Moreover, the Potency entry in [3], in test [5], in test [6], in test [7], in test [8] and in test [9] was “inactive” in each case. Besides, in [10], the activity change, negative = inhibition is -10.6%.
Regarding `O=C1c2cccc(O)c2C(=O)c2c(O)cc(CO)cc21`, in test [11], the Potency was 12.2 µM (active). This compound also returned a parasite growth, % of DMSO control in test [12] of 321%. The parasite growth remaining, % of DMSO control (lower = more inhibition) in [13] was 99.1%. Besides, the parasite growth, % of control (lower = inhibition) in [14] was 97.1%. For the same compound, the growth, % of control in test [15] came out at 568%. In addition, the Potency result in test [5], in test [6], in [7], in [8] and in test [9] was “inactive” each time. Moreover, in test [10], the activity change, negative = inhibition is -12.6%.
Consider `CCCCCCCCCCCCCCCC(=O)O[C@H]1[C@@H](O)[C@@H](O)[C@@H]([C@H](NC(=O)[C@@H]2C[C@@H](CCC)CN2C)[C@H](C)Cl)O[C@@H]1SC`, for which the growth, % of control in test [15] was 81.5%. The Potency result in test [5], in test [6], in [7], in test [8], in [9] and in test [10] was “inactive” each time.
`C[C@@H](c1ncncc1F)[C@](O)(Cn1cncn1)c1ccc(F)cc1F` gave a parasite growth, % of DMSO control in test [12] of 65.8%. The parasite growth remaining, % of DMSO control (lower = more inhibition) in test [13] amounted to 104%. For the same compound, in test [14], the parasite growth, % of control (lower = inhibition) was 115%. In test [15], this compound yielded a growth, % of control of 94.6%. Also, the Potency entry in test [5], in test [6], in [7], in test [8] and in test [9] was “inactive” each time. Further, the activity change, negative = inhibition in test [10] is -26.1%.
As for `N#C/C(=C\c1ccc(O)c(O)c1)C(=O)NCc1ccccc1`, the outcome in test [2] and in test [4] was inactive. In addition, the Potency entry in test [3], in test [5], in test [6], in test [7], in test [8] and in test [9] was “inactive” throughout.
For `C=C(C)[C@@H]1CC[C@]2(C(=O)O)CC[C@]3(C)[C@H](CC[C@@H]4[C@@]5(C)CC[C@H](O)C(C)(C)[C@@H]5CC[C@]43C)[C@@H]12`, in test [12], the parasite growth, % of DMSO control is 60.5%. In addition, in [14], the parasite growth, % of control (lower = inhibition) is 97%. For the same compound, the growth, % of control in test [15] was 208%. The Potency entry in [5], in test [6], in [7], in test [8], in test [9] and in [10] was “inactive” in each case. Further, the Potency result in test [16] is “inactive”.
As for `C[C@]12CCC3c4ccc(O)cc4CCC3C1CCC2=O` (stereo not given in full), the Potency result in [5], in test [6], in test [7], in test [8], in test [9] and in [10] was “inactive” each time.
Turning to `COc1ccc(CCC(=O)Nc2nc3ccc(Cl)cc3s2)cc1OC`, the parasite growth remaining, % of DMSO control (lower = more inhibition) in test [13] was 66.5%. Further, in [14], the parasite growth, % of control (lower = inhibition) is 46.1%. Further, the Potency entry in test [5], in test [6], in test [7], in test [8], in test [9] and in test [10] was “inactive” each time.
For the compound `CCN1/C(=C/C(C)=O)Sc2ccc(OC)cc21`, the compound was called inactive in [1], in test [2] and in test [4]. Also, the Potency result in test [3], in [5], in test [6], in test [7], in test [8] and in test [9] was “inactive” throughout. For the same compound, in test [10], the activity change, negative = inhibition was -1.33%.

The values are drawn from PubChem BioAssay (NCATS).
